Source: PubChem BioAssay (National Center for Advancing Translational Sciences (NCATS))
Pf growth 48h = Primary qHTS for delayed death inhibitors of the malarial parasite plastid, 48 hour incubation. AID 504832, 2011. Potency, µM (doses to about 28.7 µM), inactives show at the highest dose activity change, negative = inhibition, usual class: inhibitors. actives 5.9% (n = 310,000). P. falciparum luciferase growth in erythrocytes, 48 h; also: potency is read from the fitted curve at half-maximal effect; % is scaled to controls: 0 for no effect and ±100 for the full control effect
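Compounds are pin-transferred into medium, infected erythrocytes (2% hematocrit, 0.1% parasitemia final) are added, and plates sit one parasite generation at 37 C in 5% CO2. Detection reagent is then added and luminescence measured.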
Shiga toxin inh = A qHTS for Small Molecule Inhibitors of Shiga Toxin | Vero cells, Shiga toxin protein synthesis inhibition reporter | inhibition, % at 38.7 µM | actives 9.2% (n = 290,000) | AID 2315, 2010; in the data active = inhibition mostly above about 28%, no sharp cut-off; inactive = mostly below about 43%; also: 0% is about no effect
CHX counter = Cycloheximide Counterscreen for Small Molecule Inhibitors of Shiga Toxin | max response, % | actives 12% (n = 300,000) | cell reporter, cycloheximide protein synthesis inhibition counterscreen | AID 2314, 2010; in the data active = max response mostly above about 13%, no sharp cut-off; inactive = mostly below about 14%; also: read at 38.3 µM for the half of the compounds with a filed dose; 0% is about no effect
NS1 inh = qHTS Assay for Inhibitors of Influenza NS1 Protein Function; Potency, µM (doses to about 46.1 µM), inactives show at the top dose activity, positive = more growth; actives 0.4% (n = 270,000); AID 2326, 2010; calls by dose curve; also: potency is read from the fitted curve at half-maximal effect; actives are rising curves; nearly all actives have a fitted effect of over 50% in size
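S. cerevisiae expressing influenza A NS1, grown in glucose, washed, then diluted 1:100 into pH 6.0 -URA galactose medium with 23 nl compound. Growth recovery read as OD600; NS1-free strain serves as control.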
Pf growth 96h = Primary qHTS for delayed death inhibitors of the malarial parasite plastid, 96 hour incubation; P. falciparum luciferase reporter growth, 96 h; Potency, µM (doses to about 28.7 µM), for inactives: top-dose activity change, negative = inhibition, most hits filed as inhibitors; actives 6.9% (n = 320,000); AID 504834, 2011; also: potency is read from the fitted curve at half-maximal effect; % is scaled to controls: 0 for no effect and ±100 for the full control effect
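Infected RBCs, 2% Hct / 0.05% parasitemia final; luciferase-reporter P. falciparum; cpd 96 h, 37 C, 5% CO2; luciferase detection reagent; luminescence.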
* marks the source's active call; other numbers are inactive results; u = inconclusive; x = not tested or not shown; ! = a repeat was not active. Shown are actives, neighbours in structure and some others; about 21% of the full set was active somewhere. Unless noted, calls follow the shape of the dose curve; as a rule, active = well fitted inhibition curve with a large enough effect; inconclusive = small, poorly fitted or top-dose-only effect, or another doubt; inactive = no such curve, though single readings can be large or run the other way.

SMILES | Pf growth 48h | Shiga toxin inh | CHX counter | NS1 inh | Pf growth 96h
O=C(Nc1nnc(SCc2ccccc2)s1)C1=COCCO1 | 28% | x | x | x | 43%
O=C(CCCOc1ccccc1)NC1CCCc2ccccc21 (stereo not drawn) | -2% | 11 | 5 | -6% | 43%
COc1ccccc1C(c1nnnn1Cc1ccco1)N1CCN(c2cccc(C)c2C)CC1 (stereo not drawn) | 3.3µM* | 43* | 28* | u | u
O=C(COc1ccc2c(c1)OCO2)NC12CC3CC(CC(C3)C1)C2 | u | 44* | 17* | -28% | 22%
COc1ccc2c(C)nc(Nc3nc(C)cc(C)n3)nc2c1 | 13µM* | -7 | 2 | 8% | 4.7µM*
c1ccc2sc(-c3ccc4c(c3)OCO4)nc2c1 | 148% | 52* | 34* | -15% | 383%
Cc1cc(CN2CCN(CCC#N)CC2)c(O)c(C2(C)CCCCC2)c1 | 9.3µM* | 8 | -1 | -138% | 11%
CC(=O)N1CCCc2cc(S(=O)(=O)NC(C(=O)NCc3ccc(C)cc3)C(C)C)ccc21 (stereo not drawn) | -17% | -18 | -1 | -1% | 22%
Cc1ccc2nc(-c3ccc(SCC(=O)N4CCc5ccccc54)nc3)[nH]c2c1 | u | 121* | 56* | 16% | 12%
CC[C@H](C)[C@H](NC(N)=O)C(=O)Nc1ccc2c(c1)OCO2 | 8% | 6 | 7 | x | 17%
Cc1c(Cl)ccc2sc(NC(=O)C3CC3)nc12 | 25% | 28* | 18* | -48% | 34%
O=[N+]([O-])c1ccc(NC(=S)NCCc2ccccc2)cc1 | u | 64* | 28* | -35% | -1%
CC(C)c1ccc(/C=C/C(=O)NC2=NCCS2)cc1 | -67% | 44* | 44* | -87% | 2%
N/C(=N\OC(=O)CCCOc1ccccc1)c1ccccn1 | 30% | 42* | 26* | -4% | -22%
CC(C)(C)N1C(=O)c2ccc(C(=O)O)cc2C1=O | 30% | -11 | 1 | -4% | u
COc1ccc(OCc2cc(C(=O)NCCc3ccccc3)no2)c(Cl)c1 | 20% | -5 | -4 | -11% | u
CCCc1ccc(OCC(=O)Nc2cc(S(=O)(=O)CC)ccc2O)cc1 | 17% | 2 | -2 | -1% | 12µM*
Cc1c(Cc2ccccc2)c(=O)oc2cc(OC(=O)c3ccccc3)ccc12 | -10% | -5 | -2 | 4% | u
O=C(CN1CCN(Cc2ccccc2Cl)CC1)N/N=C/C=C\c1ccccc1[N+](=O)[O-] | 5% | -12 | -2 | 8% | 0%
CC1CN(C(=O)COC(=O)c2ccc(F)cc2Cl)CC(C)O1 (stereo not drawn) | 17% | 14 | 1 | -5% | 22%
CC(=O)Nc1ccc(NC(=O)C(C)OC(=O)C2(c3ccc(Cl)cc3)CCCC2)cc1 (stereo not drawn) | 9.3µM* | -13 | -2 | -14% | 12µM*
NC(N)=NCC1COc2ccccc2O1 (stereo not drawn) | u | x | x | x | 2.1µM*
C=CCNC(=O)NC(=O)CSc1nnc(C(F)(F)F)n1C | -10% | 22 | 5 | x | 70%
COc1ccc(C)cc1NC(=O)c1ccc2c(c1)OCO2 | 59% | 97* | 48* | -84% | 23%
O=S(=O)(Nc1cccc2cn[nH]c12)c1ccc(F)cc1 | 11% | -6 | -1 | 0% | 110%
COc1ccccc1NS(=O)(=O)c1cc(NC(=O)c2cccs2)ccc1N1CCOCC1 | 9.3µM* | -5 | -2 | -49% | u
COC(=O)c1sccc1NC(=O)c1ccc(Br)s1 | x | -19 | 7 | -3% | 38%
O=C(O)CN1C(=O)C(=O)N(Cc2ccccc2F)C1=O | x | -13 | -1 | 4% | 14%
CC(=O)c1cccc(N(CC(=O)NCCc2ccccc2)C(=O)c2csnn2)c1 | 7% | -9 | -3 | 11% | -8%
